Values without a mark were called inactive. Active and inactive are the calls of the source.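 The calls were made as follows: active = normalized viability below 100% at a tested concentration; inactive = the rest.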
Assay: ovarian cancer cell viability with rucaparib, profiling panel, oncology-focused library, rucaparib conditional (AID 1508598)
Conditions: patient-derived ovarian cancer cells, CellTiter-Glo viability, 144 h; at 0.0781 µM; OCI-P5x cells; without rucaparib; active compounds read low

| SMILES | viability [%] |
| --- | --- |
| CS(=O)c1ccc(-c2nc(-c3ccc(F)cc3)c(-c3ccncc3)[nH]2)cc1 (stereo not given) | 112 |
| O=c1cc(-c2cccc3c2Sc2ccccc2S3)oc(N2CCOCC2)c1 | 103 |
| O=C(O)c1ccc(-c2c[nH]c3ncc(-c4ccccc4)cc23)cc1C1CCCC1 | 103 |
| N#Cc1c(O)c2c(-c3ccc(-c4ccccc4O)cc3)csc2[nH]c1=O | 115 |
| O=c1[nH]c(-c2ccc(C(F)(F)F)cc2)nc2c1CSCC2 | 105 |

Same assay, conditions: patient-derived ovarian cancer cells, CellTiter-Glo viability, 144 h; at 0.313 µM; OCI-C5x cells; with rucaparib 10 µM; active compounds read low; 100% = cells with rucaparib alone

| SMILES | viability |
| --- | --- |
| CS(=O)c1ccc(-c2nc(-c3ccc(F)cc3)c(-c3ccncc3)[nH]2)cc1 (stereo not given) | 129% |
| O=c1cc(-c2cccc3c2Sc2ccccc2S3)oc(N2CCOCC2)c1 | 108% |
| O=C(O)c1ccc(-c2c[nH]c3ncc(-c4ccccc4)cc23)cc1C1CCCC1 | 91.3% (active) |
| N#Cc1c(O)c2c(-c3ccc(-c4ccccc4O)cc3)csc2[nH]c1=O | 115% |
| O=c1[nH]c(-c2ccc(C(F)(F)F)cc2)nc2c1CSCC2 | 107% |

Same assay, conditions: patient-derived ovarian cancer cells, CellTiter-Glo viability, 144 h; at 0.313 µM; OCI-C5x cells; without rucaparib; active compounds read low

| SMILES | viability [%] |
| --- | --- |
| CS(=O)c1ccc(-c2nc(-c3ccc(F)cc3)c(-c3ccncc3)[nH]2)cc1 (stereo not given) | 159 |
| O=c1cc(-c2cccc3c2Sc2ccccc2S3)oc(N2CCOCC2)c1 | 126 |
| O=C(O)c1ccc(-c2c[nH]c3ncc(-c4ccccc4)cc23)cc1C1CCCC1 | 116 |
| N#Cc1c(O)c2c(-c3ccc(-c4ccccc4O)cc3)csc2[nH]c1=O | 134 |
| O=c1[nH]c(-c2ccc(C(F)(F)F)cc2)nc2c1CSCC2 | 102 |

Same assay, conditions: patient-derived ovarian cancer cells, CellTiter-Glo viability, 144 h; at 0.313 µM; OCI-P5x cells; with rucaparib 20 µM; active compounds read low; 100% = cells with rucaparib alone

| SMILES | viability |
| --- | --- |
| CS(=O)c1ccc(-c2nc(-c3ccc(F)cc3)c(-c3ccncc3)[nH]2)cc1 (stereo not given) | 119% |
| O=c1cc(-c2cccc3c2Sc2ccccc2S3)oc(N2CCOCC2)c1 | 91.8% (active) |
| O=C(O)c1ccc(-c2c[nH]c3ncc(-c4ccccc4)cc23)cc1C1CCCC1 | 102% |
| N#Cc1c(O)c2c(-c3ccc(-c4ccccc4O)cc3)csc2[nH]c1=O | 117% |
| O=c1[nH]c(-c2ccc(C(F)(F)F)cc2)nc2c1CSCC2 | 105% |

Same assay, conditions: patient-derived ovarian cancer cells, CellTiter-Glo viability, 144 h; at 0.313 µM; OCI-P5x cells; without rucaparib; active compounds read low

| SMILES | viability |
| --- | --- |
| CS(=O)c1ccc(-c2nc(-c3ccc(F)cc3)c(-c3ccncc3)[nH]2)cc1 (stereo not given) | 111% |
| O=c1cc(-c2cccc3c2Sc2ccccc2S3)oc(N2CCOCC2)c1 | 105% |
| O=C(O)c1ccc(-c2c[nH]c3ncc(-c4ccccc4)cc23)cc1C1CCCC1 | 102% |
| N#Cc1c(O)c2c(-c3ccc(-c4ccccc4O)cc3)csc2[nH]c1=O | 118% |
| O=c1[nH]c(-c2ccc(C(F)(F)F)cc2)nc2c1CSCC2 | 94.6% (active) |

— PubChem BioAssay
